According to PubChem BioAssay (NCI):
Values joined by “and” are separate entries in the source; they are usually repeats but may differ in a detail not shown here. Equal values may be shown once. Compounds without any hit were thinned out: in the full panel of roughly 83,000, 20% have a hit.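 48-hour exposure, single concentration, 96-well plates; percent growth endpoint where 0 means no net growth. Active: below 10.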 Active and inactive are the calls of the source.

Experiments:
Assay in all cases: NCI-60 one-dose screen, 48 h (100 = growth as untreated, 0 = no growth, -100 = all killed)
Settings in all cases: 10 µM unless noted
[1] = tested on: HCT-15 colon
[2] = tested on: HT29 colon
[3] = tested on: SNB-75 CNS
[4] = tested on: U251 CNS
[5] = tested on: PC-3 prostate
[6] = tested on: SK-MEL-5 melanoma
[7] = tested on: UACC-62 melanoma
[8] = tested on: LOX IMVI melanoma
[9] = tested on: SK-MEL-28 melanoma
[10] = tested on: SK-MEL-2 melanoma
[11] = tested on: EKVX NSCLC
[12] = tested on: SN12C renal
[13] = tested on: UO-31 renal
[14] = tested on: TK-10 renal
[15] = tested on: ACHN renal
[16] = tested on: CAKI-1 renal
[17] = tested on: A498 renal
[18] = tested on: CCRF-CEM leukemia
[19] = tested on: MOLT-4 leukemia
[20] = tested on: SNB-19 CNS

In the case of `Clc1nc(Oc2ccccc2)nc(-c2cn(-c3ccccc3)c3ccccc23)n1`, the growth [1] is reported as 38.5% (inactive), the growth [2] is reported as 40.6% (inactive) and the growth [3] is reported as 105% (inactive). The growth [4] was 47.2% (inactive), the growth [5] was 41.3% (inactive) and the growth [6] was 102% (inactive). For the same molecule, the growth [7] was 80.7% (inactive), the growth [8] was 10.7% (inactive) and the growth [9] was -18.3% (active). For the same molecule, the growth [10] was -49.5% (active), the growth [11] was 81.3% (inactive) and the growth [12] was 85.9% (inactive). For the same molecule, the growth [13] was 17% (inactive), the growth [14] was 114% (inactive) and the growth [15] was 68.7% (inactive). The growth [16] was 13.4% (inactive), the growth [17] was 128% (inactive) and the growth [18] was 27.2% (inactive). For the same molecule, the growth [19] was 47% (inactive).

In the case of `NC(=S)NS(=O)(=O)c1ccc(N)cc1`, the growth [1] is reported as 96.8% (inactive), the growth [2] is reported as 109% (inactive) and the growth [3] is reported as 93% (inactive). For the same molecule, the growth [5] was 102% (inactive), the growth [6] was 101% (inactive) and the growth [7] was 119% (inactive). For the same molecule, the growth [8] was 105% (inactive), the growth [9] was 109% (inactive) and the growth [10] was 109% (inactive). The growth [12] was 109% (inactive), the growth [13] was 88.1% (inactive) and the growth [14] was 110% (inactive). For the same molecule, the growth [15] was 96.5% (inactive), the growth [16] was 94.8% (inactive) and the growth [17] was 82.8% (inactive). For the same molecule, the growth [18] was 106% (inactive) and the growth [19] was 101% (inactive).

In the case of `Cc1n[nH]c(=O)n(/N=C\c2c[nH]c3ccccc23)c1=O`, the growth [1] is reported as 105% (inactive), the growth [2] is reported as 101% (inactive) and the growth [3] is reported as 84% (inactive). For the same molecule, the growth [4] was 98.8% (inactive), the growth [5] was 97.9% (inactive) and the growth [6] was 102% (inactive). For the same molecule, the growth [7] was 107% (inactive), the growth [8] was 99.4% (inactive) and the growth [9] was 105% (inactive). For the same molecule, the growth [10] was 104% (inactive), the growth [11] was 109% (inactive) and the growth [13] was 60.6% (inactive). For the same molecule, the growth [14] was 100% (inactive), the growth [15] was 98.5% (inactive) and the growth [16] was 98.4% (inactive). For the same molecule, the growth [17] was 103% (inactive) and the growth [18] was 95.9% (inactive).

`Nc1ccccc1Nc1ccccc1` was tested, and the growth [1] was 86.8% (inactive) and 83.1% (inactive), the growth [3] was 106% (inactive) and 90.7% (inactive) and the growth [20] was 97.9% (inactive) and 105% (inactive). The growth [4] was 89.3% (inactive) and 86.7% (inactive), the growth [5] was 87.6% (inactive) and 91.7% (inactive) and the growth [6] was 89.5% (inactive) and 94.7% (inactive). The growth [7] was 98.8% (inactive) and 99.3% (inactive), the growth [8] was 85.1% (inactive) and 87% (inactive) and the growth [9] was 109% (inactive) and 101% (inactive). The growth [10] was 133% (inactive) and 78.1% (inactive), the growth [11] was 96.4% (inactive) and the growth [12] was 70% (inactive) and 72.6% (inactive). For the same molecule, the growth [13] was 45.3% (inactive) and 49.6% (inactive), the growth [14] was 111% (inactive) and 88.4% (inactive) and the growth [15] was 85.5% (inactive) and 75.2% (inactive). For the same molecule, the growth [16] was 73.3% (inactive), the growth [17] was 105% (inactive) and the growth [18] was 31.8% (inactive) and 25.3% (inactive). The growth [19] was 53.5% (inactive) and 88.3% (inactive).

With `CC(=O)Oc1cc(C(=O)O)cc(OC(C)=O)c1OC(C)=O` the growth [1] was 107% (inactive) and 101% (inactive), the growth [3] was 88.1% (inactive) and 90.2% (inactive) and the growth [20] was 93.4% (inactive) and 108% (inactive). The growth [4] was 93.1% (inactive) and 105% (inactive), the growth [5] was 93.4% (inactive) and 95.5% (inactive) and the growth [6] was 99.5% (inactive) and 101% (inactive). For the same molecule, the growth [7] was 93.7% (inactive) and 103% (inactive), the growth [8] was 96.3% (inactive) and 96% (inactive) and the growth [9] was 115% (inactive) and 99.3% (inactive). The growth [10] was 119% (inactive) and 107% (inactive), the growth [11] was 84.3% (inactive) and 105% (inactive) and the growth [12] was 93.9% (inactive) and 99.7% (inactive). For the same molecule, the growth [13] was 96.7% (inactive) and 98.2% (inactive), the growth [14] was 115% (inactive) and 102% (inactive) and the growth [15] was 112% (inactive) and 98.3% (inactive). For the same molecule, the growth [17] was 73.8% (inactive), the growth [18] was 101% (inactive) and 104% (inactive) and the growth [19] was 116% (inactive) and 94.1% (inactive).

In the case of `CCOC(=O)C(CNc1ccccc1)C(=O)OCC`, the growth [1] is reported as 106% (inactive), the growth [2] is reported as 105% (inactive) and the growth [3] is reported as 77.9% (inactive). The growth [4] was 93.5% (inactive), the growth [5] was 98.2% (inactive) and the growth [6] was 100% (inactive). The growth [7] was 103% (inactive), the growth [8] was 101% (inactive) and the growth [9] was 103% (inactive). The growth [10] was 109% (inactive), the growth [12] was 105% (inactive) and the growth [13] was 84.7% (inactive). For the same molecule, the growth [14] was 106% (inactive), the growth [15] was 102% (inactive) and the growth [16] was 94.9% (inactive). For the same molecule, the growth [17] was 98.5% (inactive) and the growth [19] was 98.5% (inactive).

In the case of `O=C1c2ccccc2C(=O)c2c(NCCNCCO)ccc(NCCNCCO)c21`, the growth [1] is reported as 70.2% (inactive) and 75.4% (inactive) and 72.6% (inactive), the growth [3] is reported as -26.9% (active) and -4.55% (active) and -6.89% (active) and the growth [20] is reported as -11% (active) and 14.5% (inactive) and 7.49% (active). For the same molecule, the growth [4] was -4.94% (active) and 5.29% (active), the growth [5] was -58.4% (active) and 36.2% (inactive) and 20.3% (inactive) and the growth [6] was -50.5% (active) and 7.59% (active) and 3.46% (active). The growth [7] was -73.4% (active) and 10.3% (inactive) and 6.9% (active), the growth [8] was -35.6% (active) and 0.446% (active) and 1.46% (active) and the growth [9] was -36.8% (active) and 31.2% (inactive) and 16.9% (inactive). The growth [10] was -75.2% (active) and -0.89% (active) and -16.8% (active), the growth [11] was 38.4% (inactive) and 48.9% (inactive) and the growth [12] was -0.766% (active) and 4.9% (active) and 7.36% (active). The growth [13] was -5.63% (active) and 55.9% (inactive) and 44.7% (inactive), the growth [14] was 21.8% (inactive) and 54.6% (inactive) and 38.8% (inactive) and the growth [15] was 17.9% (inactive) and 24.5% (inactive) and 22.7% (inactive). The growth [16] was 19.8% (inactive) and 50.9% (inactive) and 35.4% (inactive), the growth [17] was -4.91% (active) and 79.3% (inactive) and 29.9% (inactive) and the growth [18] was 153% (inactive) and 10.2% (inactive) and 1.67% (active). For the same molecule, the growth [19] was 143% (inactive) and -3.2% (active) and -1.56% (active).

`S=C1SCN(Cc2ccccc2)CN1Cc1ccccc1` was tested, and the growth [1] was 39.8% (inactive), the growth [2] was 65.4% (inactive) and the growth [3] was 76.1% (inactive). For the same molecule, the growth [4] was 80.2% (inactive), the growth [5] was 46.6% (inactive) and the growth [6] was 87.1% (inactive). The growth [7] was 82.5% (inactive), the growth [8] was 69.3% (inactive) and the growth [9] was 103% (inactive). For the same molecule, the growth [10] was 85% (inactive), the growth [11] was 98.5% (inactive) and the growth [12] was 90.5% (inactive). The growth [14] was 75.2% (inactive), the growth [15] was 84.5% (inactive) and the growth [16] was 76.1% (inactive). For the same molecule, the growth [17] was 74.4% (inactive), the growth [18] was 40.4% (inactive) and the growth [19] was 70.6% (inactive).

For `Cn1c(=O)c2[nH]c(CCCCCCCCc3nc4ccccc4[nH]3)nc2n(C)c1=O`, the growth [1] was 80.1% (inactive) and 96.1% (inactive), the growth [3] was 93.5% (inactive) and 80.5% (inactive) and the growth [20] was 66.9% (inactive) and 65.4% (inactive). For the same molecule, the growth [4] was 72.5% (inactive) and 80.2% (inactive), the growth [5] was 48.3% (inactive) and 87.3% (inactive) and the growth [6] was 3.01% (active) and 12.2% (inactive). For the same molecule, the growth [7] was 59.1% (inactive), the growth [8] was 58.3% (inactive) and 55.9% (inactive) and the growth [9] was 88.9% (inactive). The growth [10] was 79.3% (inactive) and 107% (inactive), the growth [11] was 42% (inactive) and 55.1% (inactive) and the growth [13] was 73.9% (inactive) and 74.9% (inactive). For the same molecule, the growth [14] was 84% (inactive) and 90.3% (inactive), the growth [15] was 61.1% (inactive) and 69% (inactive) and the growth [17] was 55.7% (inactive) and 78.8% (inactive). The growth [18] was 69.6% (inactive) and 66.4% (inactive) and the growth [19] was 41% (inactive) and 41.7% (inactive).
